A selection: hits, their analogues and other compounds. The true share with any hit is near 7.3%.
VACV mCherry inh – qHTS for Stage-Specific Inhibitors of Vaccinia Orthopoxvirus: mCherry Reporter Primary qHTS. Vaccinia virus mCherry reporter infection, fluorescence. Potency, µM (titrated, usually from 36.5 µM), most hits filed as inhibitors. hit rate 0.63% among 310,000; calls by dose curve; tested in A549 cells; note: nearly all actives have a fitted effect of over 35% in size
Vaccinia Venus – qHTS for Stage-Specific Inhibitors of Vaccinia Orthopoxvirus: Venus Reporter Primary qHTS; Vaccinia virus Venus reporter expression, fluorescence; Potency, µM (doses to about 36.5 µM), hits mostly inhibitors; hit rate 0.46% among 330,000; AID 720580, 2013; calls by dose curve; tested in A549 cells; note: nearly all actives have a fitted effect of over 30% in size
HCV inhibitor – qHTS Assay for Inhibitors of Hepatitis C Virus (HCV); Huh7.5.1 HCVcc-Cre infection, luciferase reporter, 44 h; AID 651820, 2012; Potency, µM (highest dose often 41.8 µM), most hits filed as inhibitors; hit rate 3.4% among 340,000; active = well fitted inhibition curve with a large enough effect; inconclusive = small, poorly fitted or top-dose-only effect, or another doubt; inactive = no such curve, though single readings can be large or run the other way
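Reporter virus HCVcc-Cre (~0.5 moi) infects cells exposed to compound; seeding density 1,000 cells/well with 4 h settling beforehand. Luminescence, 15 sec read, taken 44 h post-infection following a 15 min RT substrate incubation.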
FMDV antiviral – High Throughput Screening for Foot and Mouth Disease Virus Antivirals; FMDV antiviral cell-based qHTS; AID 1159524, 2015; hit rate 1.2% among 410,000; Potency, µM (top dose mostly 57.9 µM), usual class: inhibitors; calls by dose curve; tested in HEK293T cells; note: read-out not given here; nearly all actives have a fitted effect of over 45% in size
HCMV antiviral – qHTS Assay for inhibitors of the human cytomegalovirus (HCMV). activity change, negative = inhibition, % at 57.5 µM. HFF cells, HCMV-luciferase reporter, 72 h; stronger effect = lower value. hit rate 4.5% among 410,000; in the data active = activity change below about -60%; inconclusive = no clear call, values can overlap the other calls; inactive = above about -39%
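After 16 h attachment at 37C, HFF cells received test compound and HCMV-luciferase (1 PFU/cell); reporter luminescence read 72 h later, data normalized against buffer-only and known inhibitor Salinomycin.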
Hits are given with their value; i = inactive; ? = inconclusive; nt = no result given; [ ] = dose if it differs, or a comment.

SMILES	VACV mCherry inh	Vaccinia Venus	HCV inhibitor	FMDV antiviral	HCMV antiviral
COC(=O)[C@@]1(Cc2ccc(F)cc2)[C@H]2c3cc(C(=O)N(C)C)n(CCc4c[nH]c5ccc(O)cc45)c3C[C@H]2CN1C(=O)c1ccccc1	i	i	nt	i	i
CCOC(=O)Cc1csc(NC(=O)c2ccc3ncsc3c2)n1	nt	nt	?	i	i
O=C(Nc1ccn(Cc2c(F)c(F)cc(F)c2F)n1)c1ccc(COc2ccc(Cl)cc2Cl)o1	nt	nt	13µM	?	i
Cc1ccc(NC(=O)Cn2c(=O)c(C(F)(F)F)nc3ccccc32)c(C)c1	i	i	nt	i	i
CCc1ccc(/C(C)=N/NC(=O)c2ccccn2)cc1	nt	nt	i	i	i
C=CCNC(=O)CN1C(=O)NC(C)(c2ccc(OC)cc2)C1=O (configuration not stated)	i	i	i	i	-99
Cc1cc(Cl)c(S(=O)(=O)NC2CCCC2)cc1OCC(=O)NC1CCCCC1	nt	nt	7.1µM	i	-90
COc1ccc(CNC(=O)c2c(C)oc3c2C(=O)c2ccccc2C3=O)cc1	7.1µM	8.9µM	i[8.37 µM]	?	?
CCc1c(C)nc2ncnn2c1N1CCC(C(=O)N2CCN(c3ccc(F)cc3)CC2)CC1	nt	nt	?	?	-88
CCOc1ccc(S(=O)(=O)N2CCN(C(=O)c3ccc(C)c(S(=O)(=O)N4CCOCC4)c3)CC2)cc1	?	i	?	?	-60.9
COc1ccc(-c2nc(NCCCN(C)C)c3ccccc3n2)cc1	nt	nt	?	i	i
O=C(CC(=O)N/N=C/c1ccc(C(=O)O)cc1)NCCc1ccccc1	nt	nt	i	i	-97.2
CCN(CC)CCn1c2c(c(SCC(=O)Nc3ccc(C(C)C)cc3)nc1=O)CCCC2	i	i	14.1µM	i	i
C=C[C@@H]1c2c(F)cccc2N(S(=O)(=O)c2ccc(C)cc2)[C@H](c2ccc(C(=O)OC)cc2)C1(C#N)C#N	i	i	i	i	i
NS(=O)(=O)c1ccc(Cc2ncc(C(F)(F)F)cc2Cl)s1	i	i	?	i	i
COc1ccc(NC(=O)CCc2c(C)nn(-c3ccc(N4CCOCC4)nn3)c2C)cc1Cl	i	i	nt	i	i
O=C(NCc1cccc(C(F)(F)F)c1)c1cc(-c2ccccc2)nn1CC1CC(c2cccnc2)=NO1 (configuration not stated)	i	?	i	i	i
Cc1cccc(C(=O)N(C(=O)c2cccc(C)c2)N(C)C)c1	i	i	i	i	i
Cc1ccc(N(CC(=O)NC2CCCC2)C(=O)c2nsc(Cl)c2Cl)cc1	i	i	i	i	-75
CC(=O)N1CCc2c(sc3c2c(=O)n(CCc2ccccc2)c(=O)n3Cc2ccc(Cl)cc2)C1	?	i	nt	?	-106
Cc1cccc(NS(=O)(=O)c2ccc3c(c2)CCN3C(=O)C2CC2)c1C	i	i	nt	i	i
CN1CCN(c2ccccc2NC(=O)c2ccc(-c3cccc([N+](=O)[O-])c3)o2)CC1	i	?	5.6µM	i	i
COc1ccccc1C1CCN(c2cc(O)ccc2[N+](=O)[O-])CC1	i	i	i	?	-72
c1ccc2c(c1)nnn2Cn1nnc2ccccc21	i	i	nt	i	-63
C[C@H](CO)N1C[C@H](C)[C@@H](CN(C)C(=O)Nc2ccc(C(F)(F)F)cc2)Oc2c(NS(=O)(=O)c3cn(C)cn3)cccc2C1=O	i	i	2.8µM	i	i
SMILES	VACV mCherry inh	Vaccinia Venus	HCV inhibitor	FMDV antiviral	HCMV antiviral
COc1ccc(N(C(=O)c2ccco2)C(C(=O)NC2CCCC2)c2cc(OC)c(OC)c(OC)c2)cc1 (configuration not stated)	i	i	i	i	i
C[C@H](N)C(=O)NC[C@H]1O[C@@H](n2cnc3c(N)ncnc32)[C@H](O)[C@@H]1O	i	i	i	i	-74.6
Oc1cccc(Nc2nccc3[nH]c(-c4ccccc4)cc23)c1	nt	nt	nt	nt	i
O=C(Nc1cccc(-c2cccc(Cl)c2)c1)C1CCN(Cc2ccc(CO)o2)CC1	?	i	10µM	i	?
CCOCCCNCc1ccc(OC)cc1	i	i	i	i	i
COc1ccc(OCc2cc(=O)c3ccc4c(c3o2)C=CC(C)(C)O4)cc1OC	i	i	?	?	i
COC1(OC)C=CC(=O)C=C1NC(=O)c1ccccc1OC(C)=O	nt	nt	nt	?	-78
CC(C)N1CCOC1c1ccccc1 (configuration not stated)	i	i	i	i	i
CCOC(=O)C1=C(O)/C(=C\c2ccc(CNC(=O)C(=O)Nc3ccccc3)o2)N=C1C	i	i	i	i	-74
COc1ccccc1N(C)S(=O)(=O)c1ccc(C(=O)NC(C)(C)C)cc1	i	i	i	i	i
Cc1ccc2[nH]cc(CCNC(=O)Nc3ccccc3)c2c1	nt	nt	i	?	i
Cc1cc2ncn(/N=C/c3ccc([N+](=O)[O-])s3)c2cc1C	?	?	11µM	i	i
CC1=C(C#N)C(c2ccccc2)C2=C(N1)c1ccccc1C2=O (configuration not stated)	i	i	?	?	-71.1
CCc1ccc2nc(N(CCCN(C)C)C(=O)c3ccc(S(=O)(=O)N(C)C4CCCCC4)cc3)sc2c1	?	i	i	i	-86
CCCCCn1ccc(=O)c2c(C(F)(F)F)nccc21	nt	nt	11µM	?	-66
Cc1nc2c(-c3ccccc3)c(C)[nH]n2c(=O)c1Cc1ccc(Br)cc1	i[7.34 µM]	i[7.34 µM]	nt	?	-97
Nc1ccc(N=Nc2ccccc2)c2ccccc12	i	i	i	i	i
Cc1ccc(NC(=O)CSc2ccc3c(c2)OCCO3)c(O)c1	nt	nt	10µM	i	?
COc1cc2c(cc1NC(=O)COc1ccccc1OC)oc1ccccc12	nt	nt	?	i	i
CN(CCOc1ccccc1)CC(=O)Nc1ccc([N+](=O)[O-])cc1Cl	i	i	?	?	i
Cc1ccc(C(=O)NC(=S)Nc2cccnc2Cl)cc1	i	i	i	i	i
COc1cccc(CN2CCC2(C)C(=O)NCc2cccc(C(F)(F)F)c2)c1OC (configuration not stated)	?	i	nt	i	i
O=C(CSc1nnnn1C1CC1)N1CCN(c2ccc(O)cc2)CC1	nt	nt	i	i	?
O=C(c1ccco1)N1CCN(c2ccc([N+](=O)[O-])cc2F)CC1	i	i	i	i	i
Cc1nc(CN2CCN(C(=O)CC3(c4ccccc4Cl)CC(=O)N(C)C3=O)CC2)cs1 (configuration not stated)	i	i	nt	i	nt
SMILES	VACV mCherry inh	Vaccinia Venus	HCV inhibitor	FMDV antiviral	HCMV antiviral
COc1ccc(CNC(=O)c2c(F)c(F)c(F)c(F)c2F)cc1	11µM	?	?	i	-102
C=C1C(=O)[C@@]23[C@H](O)C[C@@H]4C(C)(C)CC[C@H](O)[C@@]4(C)[C@@H]2CC[C@@H]1[C@H]3O	?	2.5µM	?	?	-97
Nn1c(SCC(=O)Nc2nccs2)nnc1-c1ccccn1	i	i	i	i	i
C/C(=N\NC(=O)CCCNc1ccc(C)cc1)c1ccccn1	11µM	?	?	i	-67
CCn1c(SCc2nc3cc(OC)c(OC)cc3c(=O)[nH]2)nc2ccccc21	i	i	i	i	i
COc1ccc(CCNC(=O)c2cc(=O)[nH]c3ccccc23)cc1	i	i	i	i	i
CCN1CCN(c2ccc(NC(=O)CCc3c(C)nc4c(-c5ccc(F)cc5)c(C)nn4c3C)cc2)CC1	?	?	2.5µM	i	-60
CC(C)(C)OC(=O)C[C@@H]1C/C=C\C[C@@H](CC(=O)N(CCO)Cc2ccccc2)C(=O)N2CCC[C@H]2COC1=O	i	i	i	i	i
C[C@H](CO)N1C[C@H](C)[C@@H](CN(C)C)Oc2c(NC(=O)Cc3ccccc3)cccc2C1=O	i	i	0.56µM	i	i

Assay outcomes (PubChem BioAssay)
